Most compounds without a hit are left out; they make up all but 2.8% or so of the library.
Pol beta inh = qHTS Assay for Inhibitors of DNA Polymerase Beta. Potency, µM (series often up to 114 µM), for the others: top-dose activity change, negative = inhibition, most hits filed as inhibitors. Pol beta primer extension/strand displacement, fluorescence kinetic. AID 485314, 2010. P06746. 1.3% of 340,000 active; further: potency means the concentration at half of the fitted maximal effect; on the % scale 0 is the no-effect control and ±100 the full control effect
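Homogeneous kinetic assay of primer extension and strand displacement by 10 nM Pol beta, preincubated 15 min at room temperature with compound before 50 nM substrate (final) was added. Read at 0 and 10 min; four-parameter Hill fit.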
FEN1 inhibitor = qHTS Assay for the Inhibitors of Human Flap endonuclease 1 (FEN1). Recombinant FEN1 flap cleavage, fluorescence, 15 min. Potency, µM (series often up to 114 µM), for inactives: top-dose activity change, negative = inhibition, most hits filed as inhibitors. 0.35% of 390,000 active; further: potency means the concentration at half of the fitted maximal effect; on the % scale 0 is the no-effect control and ±100 the full control effect; nearly all actives have a fitted effect of over 65% in size
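Read-out was taken twice, immediately and after 15 min, following addition of 50 nM substrate to 10 nM FEN1 that had sat with test compound for 15 min at room temperature. Curves came from a four-parameter Hill model.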
PI5P4K alpha inh = qHTS for Inhibitors of phosphatidylinositol 5-phosphate 4-kinase (PI5P4K) | 1.2% of 330,000 active | PI5P4Kalpha enzyme, ADP-Glo luminescence, 60 min; active compounds read low | max response, %; active means max response of -50% or lower; inconclusive means between -30% and -50%; inactive means -30% or higher; further: value at the top dose of about 77 µM; on the % scale 0 is the no-effect control and ±100 the full control effect
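Single end-point luminescence (ADP-Glo) quantified ADP from PI5P4Kalpha turnover; ATP 5 microM final, 1 h at RT, 0.1% CHAPS and 0.28 mM EGTA in HEPES pH 7.4.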
Pol eta inh = qHTS for Inhibitors of Polymerase Eta; DNA polymerase eta (Homo sapiens), Q9Y253; 1.2% of 390,000 active; Potency, µM (doses to about 114 µM), for inactives: at the highest dose activity change, negative = inhibition, actives largely listed as inhibitors; recombinant Pol eta, fluorescent DNA replication assay; further: potency means the concentration at half of the fitted maximal effect; on the % scale 0 is the no-effect control and ±100 the full control effect
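Pol eta at 10 nM preincubated with compounds 15 min at room temperature; reaction started with fluorescent substrate (50 nM final) and read kinetically at 0 and 10 min.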
POLK inh = qHTS for Inhibitors of Polymerase Kappa; DNA polymerase kappa (Homo sapiens), Q9UBT6; purified Pol kappa, fluorescent DNA synthesis assay, 10 min; Potency, µM (doses to about 107 µM), without a hit: top-dose activity, negative = inhibition, most hits filed as inhibitors; 0.53% of 400,000 active; further: potency means the concentration at half of the fitted maximal effect; on the % scale 0 is the no-effect control and ±100 the full control effect
Target sequence (Q9UBT6 whole entry, looked up): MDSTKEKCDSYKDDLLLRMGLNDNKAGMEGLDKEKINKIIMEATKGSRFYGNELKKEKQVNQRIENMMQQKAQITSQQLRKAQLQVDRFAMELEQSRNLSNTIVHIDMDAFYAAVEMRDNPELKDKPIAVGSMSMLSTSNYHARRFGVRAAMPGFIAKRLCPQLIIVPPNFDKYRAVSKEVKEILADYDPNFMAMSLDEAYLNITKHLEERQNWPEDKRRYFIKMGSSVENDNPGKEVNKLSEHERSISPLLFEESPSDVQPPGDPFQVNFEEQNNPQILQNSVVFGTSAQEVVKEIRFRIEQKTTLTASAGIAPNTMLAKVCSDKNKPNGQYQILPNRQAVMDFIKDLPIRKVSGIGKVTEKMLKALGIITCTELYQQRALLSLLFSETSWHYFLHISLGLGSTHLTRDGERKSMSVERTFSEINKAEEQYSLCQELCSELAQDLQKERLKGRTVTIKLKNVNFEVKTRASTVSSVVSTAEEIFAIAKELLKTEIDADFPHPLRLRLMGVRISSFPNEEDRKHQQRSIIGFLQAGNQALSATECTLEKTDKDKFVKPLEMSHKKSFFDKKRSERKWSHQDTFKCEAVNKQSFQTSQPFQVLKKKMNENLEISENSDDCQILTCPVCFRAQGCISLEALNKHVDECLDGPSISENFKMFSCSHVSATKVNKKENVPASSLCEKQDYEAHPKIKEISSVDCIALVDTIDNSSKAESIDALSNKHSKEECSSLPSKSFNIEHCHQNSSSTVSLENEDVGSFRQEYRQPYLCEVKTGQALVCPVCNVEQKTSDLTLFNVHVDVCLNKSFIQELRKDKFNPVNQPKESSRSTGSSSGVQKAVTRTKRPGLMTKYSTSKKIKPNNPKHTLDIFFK
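50 nM final substrate added after 15 min RT preincubation of 10 nM Pol kappa with compound; fluorescence read at 0 and 10 min.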
POLI inh = qHTS for Inhibitors of Polymerase Iota; AID 588590, 2011; DNA polymerase iota (Homo sapiens), Q9UNA4; 1% of 390,000 active; Potency, µM (titrated, usually from 115 µM), inactives show at the highest dose activity, negative = inhibition, hits mostly inhibitors; Pol iota fluorescent replication assay, 10 min; further: potency means the concentration at half of the fitted maximal effect
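Fluorescent replication assay read twice, at 0 min and 10 min after adding 50 nM (final) substrate. Enzyme (10 nM) and compounds were first incubated 15 min at room temperature; enzyme-free buffer wells were negative controls.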
* = called active by the depositor; ? = inconclusive; nt = not tested or not shown; ! = repeats disagree; [ ] = dose if it differs, or a comment. Unless noted, the call rests on the fitted dose curve; in most records, active means well fitted curve in the direction sought with a large enough effect; inconclusive means small, poorly fitted or top-dose-only effect, or another doubt; inactive means no such curve, though single readings can be large; an effect the other way counts as inactive or inconclusive.

SMILES	Pol beta inh	FEN1 inhibitor	PI5P4K alpha inh	Pol eta inh	POLK inh	POLI inh
CC(C)c1ccc(C2CC(=O)N3CN(Cc4ccco4)CSC3=C2C#N)cc1 (centres undefined)	-4.8%	-16.6%	-21.4	-11.2%	-14.4%	?
O=C1c2ccccc2C(=O)N1CCc1csc(NNc2nc(CCN3C(=O)c4ccccc4C3=O)cs2)n1	25.1µM*	-14.0%	-69.1*	?	89.1µM*	?
COc1ccccc1CNC(=O)C1CCN(C2=NS(=O)(=O)C(c3ccc(C)c(C)c3)=C2C)CC1	?	-8.1%	nt	-2.8%	-2.4%[60.1 µM]	89.1µM*
O=C1c2ccccc2C(=O)c2cc(Cn3cc(-c4cccc(C(F)(F)F)c4)nn3)ccc21	nt	10.1%	nt	nt	-7.1%	6.1%
O=C(NC1CC1)c1ccc(-n2cccc2)cc1	1.3%	0.1%	1.2	-0.7%	-7.5%	59.6%
CSc1ccc(/C=C/C(=O)c2c(O)cc(C)oc2=O)cc1	-7.1%	-9.9%	-53.9*	-4.5%	-15.2%	?
COc1ccc(NC(=O)CSc2nc(N)c(NC(=O)c3ccccc3F)c(=O)[nH]2)cc1	37.3%	-0.2%	-2.0	-6.8%	-11.8%	11.2%
CC(=O)C(Sc1nn(C)c(=S)s1)C(=O)Nc1ccccc1 (centres undefined)	-1.3%	-7.3%	-82.6*	-7.3%	1.1%	10.9%
O=C(NNC(=S)Nc1ccccc1)c1ccncc1	24.7%	-1.0%	-5.8	-7.3%	-9.8%	14.9%
CCCCOc1ccc(-c2c(C#N)c(N)[nH]c(=S)c2C#N)cc1	0.2%	-3.2%	-95.5*	-16.4%	-13.6%	22.2%
Cc1cc(C)c2sc(N3CCN(C(=O)C4CC4)CC3)nc2c1	-7.2%	11.3%	nt	0.1%	-8.7%[60.1 µM]	10.8%
Cc1ccc(SC[C@H](Cc2ccccc2)N2CC[C@@H](C(C)(C)C)CCC2=O)cc1	nt	-10.9%	nt	nt	-13.1%	3.7%
O=C(Nc1nonc1NC(=O)c1cccs1)c1cccs1	10.8%	6.4%	1.6	-6.7%	4.6%	137.5%
COc1ccccc1CNC(=O)c1cnccn1	39.8µM*	-8.3%	nt	70.8µM*	?	?
C[C@@H]1NC(=O)c2cc([N+](=O)[O-])cc(I)c2OCC[C@@H](C(N)=O)NC(=O)[C@H](CCCCN)NC1=O	-1.1%	8.8%	-2.8	-6.1%	-7.8%	-13.5%
CSc1ccc(C2C(C#N)=C(N)Oc3cc4c(cc32)OCO4)cc1 (centres undefined)	6.1%	-16.9%	nt	-3.8%	89.1µM*	-21.5%
O=S(=O)(Nc1nc2ccccc2nc1NCc1ccco1)c1ccc(Cl)cc1	?	-10.0%	-0.7	?	-3.6%	?
O=[N+]([O-])c1ccc(/C=N/Nc2ccnc3cc(Cl)ccc23)o1	?	?	?	?	-21.9%	?
COc1cc(C=C2C(=O)c3ccccc3C2=O)cc(OC)c1OC	-0.1%	14.2%	3.6	-1.9%	-10.5%	89.1µM*
N#C/C(=C\c1ccc(Cl)cc1)C(=O)Nc1cccnc1	-2.7%	-2.8%	1.4	-4.9%	4.2%	9.5%
COc1ccc(NC(=O)CSc2ccc(-c3sc(C)nc3C)nn2)cc1OC	25.1µM*	0.9%	-5.4	-7.3%	-18.2%	?
S=c1[nH]nc(-c2cc(-c3ccccc3)n[nH]2)n1/N=C/C=C/c1ccccc1	?	0.1%	-25.5	43.1%	4.1%	10.0%
C1=CN2CC=Cc3cc(/C=C/c4ccnc5ccccc45)cc(c32)C1	nt	?	nt	nt	?	79.4µM*
C#CCOCCOCCOCCNc1nc(N2CCN(C(=O)[C@H](Cc3cc4ccccc4[nH]3)n3cc([C@@H](N)CC(C)C)nn3)CC2)nc(N2CCN(C(=O)[C@H](Cc3cc4ccccc4[nH]3)n3cc([C@@H](N)CC(C)C)nn3)CC2)n1	28.2µM*	-16.1%	?	-3.1%	-2.8%	?
O=C1NC(=Nc2ccccc2)S/C1=C/c1cccs1	31.6µM*	0.7%	-11.7	6.2%	-1.6%	?
SMILES	Pol beta inh	FEN1 inhibitor	PI5P4K alpha inh	Pol eta inh	POLK inh	POLI inh
Cc1cc(C)cc(NC(=O)c2oc3ccc4c(c3c2C)C(=O)CC(C)(C)O4)c1	-7.6%	3.8%	nt	-14.8%	-0.3%	17.0%
Cc1cccc(OC(=O)Nc2ccc(C(=O)O)c(O)c2)c1	nt	nt	-54.5*	-8.7%	nt	nt
O=C1Nc2ccc(S(=O)(=O)NCc3ccco3)c3cccc1c23	nt	-23.0%	?	20µM*	-43.2%	39.8µM*
COCCCn1c(SCC(=O)OC2CCCCC2)nnc1-c1cccs1	2.7%	-3.3%	nt	-12.4%	-20.1%	100µM*
O=C(N/N=C/C(Cl)=C/c1ccc([N+](=O)[O-])cc1)C(=O)Nc1ccccc1C(=O)O	20µM*	?	-50.2*	44.7µM*	?	17.8µM*
CCC(C)NC(=O)C(=O)Nc1c2c(nn1-c1ccccc1)CS(=O)(=O)C2 (centres undefined)	5.2%	-5.9%	nt	9.4%	-6.4%[60.1 µM]	-22.7%
CN1N=C(C(C)(C)C)CC1=O	3.6%	-14.0%	0.8	-13.7%	3.1%	3.98µM*
Cc1ccc(NC(=S)/C(C#N)=C2/Nc3ccccc3S2)cc1	nt	nt	-26.6	39.8µM*	nt	nt
O=[N+]([O-])c1ccc(/C=N/N=C/c2ccc([N+](=O)[O-])o2)o1	-25.9%	-20.2%	-14.1	?	?	22.4µM*
Cc1cc(N2C(=O)C(O)=C(C(=O)c3cc4ccccc4o3)C2c2cccc(Br)c2)no1 (centres undefined)	?	10.7%	-53.0*	-19.3%	-1.8%	11.8%
O=C(N/N=C/c1c[nH]c2ccccc12)c1cccc(O)c1	-9.2%	-22.4%	-4.3	-18.6%	-4.6%[60.1 µM]	12.2%
CC(Oc1ccc2c(c1)oc(=O)c1ccccc12)C(=O)NC(Cc1c[nH]c2ccc(O)cc12)C(=O)O (centres undefined)	?	-18.7%	0.1	?	-6.8%	-23.0%

High-throughput results deposited in PubChem by National Center for Advancing Translational Sciences (NCATS).
